In PubChem BioAssay (NCATS):
Inconclusive results are not listed. Active and inactive are the calls of the source. Calls come from the whole dose curve; as a rule, active = well fitted curve in the direction sought with a large enough effect; inconclusive = small, poorly fitted or top-dose-only effect, or another doubt; inactive = no such curve, though single readings can be large; an effect the other way counts as inactive or inconclusive.

Legend:
[1] = OV-KATE Cancer Cell Toxicity qHTS against the NCATS CANVASS Library (AID 1347345); note: potency is the fitted concentration of half-maximal effect; for activity change, negative = cytotoxicity: % is set by controls: 0 for no effect and ±100 for the full control effect
How it was run: (§1)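 Per well, 1000 cells; exposure 72 h with compound at 11 final concentrations; readout CellTiter-Glo luminescence.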

[2] = UWB1.289 Cancer Cell Toxicity qHTS against the NCATS CANVASS Library (AID 1347347); note: nearly all actives have a fitted effect of over 60% in size; note: potency is the fitted concentration of half-maximal effect; for activity change, negative = cytotoxicity: series mostly up to about 38 µM; % is set by controls: 0 for no effect and ±100 for the full control effect
How it was run: as §1

[3] = OV-SAHO Cancer Cell Toxicity qHTS against the NCATS CANVASS Library (AID 1347348); note: nearly all actives have a fitted effect of over 55% in size; note: potency is the fitted concentration of half-maximal effect; for activity change, negative = cytotoxicity: series mostly up to about 38 µM; % is set by controls: 0 for no effect and ±100 for the full control effect
How it was run: as §1

[4] = Panc-1005 Cancer Cell Toxicity qHTS against the NCATS CANVASS Library (AID 1347349); note: nearly all actives have a fitted effect of over 60% in size; note: potency is the fitted concentration of half-maximal effect
How it was run: as §1

[5] = COV-362 Cancer Cell Toxicity qHTS against the NCATS CANVASS Library (AID 1347352); note: potency is the fitted concentration of half-maximal effect
How it was run: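 qHTS cytotoxicity: compounds tested in 11 concentrations on 1000 seeded cells per well over 72 h; bortezomib served as control; signal from CellTiter-Glo luminescence.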

[6] = A2780 Cisplatin Sensitive Ovarian Cancer Cell Toxicity qHTS against the NCATS CANVASS Library (AID 1347353); note: nearly all actives have a fitted effect of over 60% in size; note: potency is the fitted concentration of half-maximal effect
How it was run: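 Seventy-two-hour exposure of cisplatin-sensitive A2780 ovarian cells to an 11-concentration qHTS series; cytotoxicity is inferred from loss of ATPLite luminescence. Bortezomib titration served as positive control.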

[7] = HEK293 12hr Apoptosis Induction qHTS against the NCATS CANVASS Library (AID 1347361); note: 0% is about no effect
How it was run: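 HEK293 cells (500/well, DMEM + 10% FBS) were exposed to natural products across an 11-point series for 12 hours at 37 degrees C. Caspase-3/7 activity was then measured with DEVD luciferase luminescence after 15 min at room temperature.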

[8] = target: Luciferin 4-monooxygenase (Photinus pyralis) (UniProt P08659); assay: Firefly luciferase counterscreen qHTS: Assay Interference Panel against the NCATS CANVASS Library (AID 1347363); note: series mostly up to about 57 µM; 0% is about no effect
Chain of Luciferin 4-monooxygenase (Photinus pyralis) (P08659 whole entry, looked up): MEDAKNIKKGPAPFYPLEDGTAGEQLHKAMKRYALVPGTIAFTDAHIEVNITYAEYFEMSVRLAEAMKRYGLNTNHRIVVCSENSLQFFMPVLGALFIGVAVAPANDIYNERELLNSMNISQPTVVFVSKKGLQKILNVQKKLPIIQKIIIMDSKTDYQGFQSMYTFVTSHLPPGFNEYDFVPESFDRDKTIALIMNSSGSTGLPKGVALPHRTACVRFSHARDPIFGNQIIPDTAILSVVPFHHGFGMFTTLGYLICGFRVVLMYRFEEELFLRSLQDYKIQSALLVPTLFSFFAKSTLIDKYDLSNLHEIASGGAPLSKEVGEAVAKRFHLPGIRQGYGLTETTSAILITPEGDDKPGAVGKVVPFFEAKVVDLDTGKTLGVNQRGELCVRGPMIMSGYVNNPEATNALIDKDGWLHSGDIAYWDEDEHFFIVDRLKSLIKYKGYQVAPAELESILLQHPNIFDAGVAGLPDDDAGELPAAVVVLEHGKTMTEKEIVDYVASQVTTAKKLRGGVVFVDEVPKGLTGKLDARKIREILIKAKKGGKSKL
How it was run: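 Purified P. pyralis luciferase (0.04 ug/mL, 4x reagent) added to Tris-acetate buffer with 0.013 mM D-luciferin, 0.013 mM ATP and 13.3 mM Mg-acetate; compounds preincubated 15 min, then luminescence read after 5 min, RT.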

[9] = qHTS for Hypoxia signaling pathway (HIF-1) antagonists against the NCATS CANVASS Library (AID 1347374); note: nearly all actives have a fitted effect of over 60% in size; note: potency is the fitted concentration of half-maximal effect
How it was run: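 HRE-bla ME-180 cells (2,000/well, 0.5% dialyzed FBS) were pre-incubated 5 h, then given an 11-point compound series plus CoCl2 (60 uM solution as added) for 17 h at 37C. CCF4 β-lactamase read (ex 405, em 460/530 nm) after 2 h at RT.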

[10] = DH5-alpha competent E. coli microbial cell viability qHTS against the NCATS CANVASS Library (AID 1347377); conditions: outcome: dose series up to 46.1 µM unless noted
How it was run: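 Cell viability of competent DH5-alpha E. coli is scored from ATP content by luminescence. Cells sit overnight at 37C with compound across an 11-point concentration series.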

[11] = qHTS for Antimalaria activity screened against the NCATS CANVASS Library (AID 1347380); note: nearly all actives have a fitted effect of over 40% in size; note: potency is the fitted concentration of half-maximal effect;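 for activity change, negative = inhibition: Plasmodium falciparum strain Dd2 asexual parasites grown in red blood cells; series mostly up to about 29 µM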
How it was run: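 Growth inhibition of asexual erythrocytic P. falciparum Dd2 was quantified by SYBR Green DNA staining. Cultures grew 72 h with compound (11-point series) in hypoxic gas at 37C; lysis and staining lasted 18 h.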

[12] = Cytotoxicity qHTS for assessment of Hepg2 cells membrane integrity screened against the NCATS CANVASS Library (AID 1347387)
How it was run: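 Fluorescence proportional to lysed-cell number, from LDH leaking out of HepG2 cells exposed 5 hr at 37C to 0.59 nM - 46 uM compound (11-point qHTS), is measured after 10 min with CytoTox-ONE.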

[13] = qHTS for inhibitors of ER calcium dysfunction: SERCaMP assay screened against the NCATS CANVASS Library (AID 1347393); note: nearly all actives have a fitted effect of over 40% in size; note: potency is the fitted concentration of half-maximal effect;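 for activity change, negative = inhibition: series mostly up to about 77 µM; % is set by controls: 0 for no effect and ±100 for the full control effect; lower secreted reporter signal means inhibitor of ER calcium depletion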
How it was run: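 SH-SY5Y GLuc-SERCaMP, 1000 cells/well, 4 h attach; cpd 16 h, 37C/5% CO2; thapsigargin (added as 6x 600 nM) 4 h; coelenterazine; luminescence. Reduced reporter release = ER Ca stabilization.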

[14] = SW1088 Cancer Cell Toxicity qHTS against the NCATS CANVASS Library (AID 1347350); note: nearly all actives have a fitted effect of over 75% in size; note: potency is the fitted concentration of half-maximal effect
How it was run: as §1

[15] = KB-8-5-11 Cancer Cell Toxicity qHTS against the NCATS CANVASS Library (AID 1347364); note: nearly all actives have a fitted effect of over 75% in size; note: potency is the fitted concentration of half-maximal effect
How it was run: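 Natural products were titrated in 11 points onto KB-8-5-11 cells, 500 per well, and cytotoxicity was scored from CellTiter-Glo luminescence after 72 hr culture.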

[16] = target: Nuclear receptor subfamily 1 group I member 3 (Homo sapiens) (UniProt Q14994); assay: qHTS for Constitutive Androstane Receptor (CAR) Antagonist screened against the NCATS CANVASS Library (AID 1347372);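 note: cells stimulated with 50 nM CITCO agonist so inhibition reflects antagonism; series mostly up to about 46 µM; % is set by controls: 0 for no effect and ±100 for the full control effect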
Chain of Nuclear receptor subfamily 1 group I member 3 (Homo sapiens) (Q14994 whole entry, looked up): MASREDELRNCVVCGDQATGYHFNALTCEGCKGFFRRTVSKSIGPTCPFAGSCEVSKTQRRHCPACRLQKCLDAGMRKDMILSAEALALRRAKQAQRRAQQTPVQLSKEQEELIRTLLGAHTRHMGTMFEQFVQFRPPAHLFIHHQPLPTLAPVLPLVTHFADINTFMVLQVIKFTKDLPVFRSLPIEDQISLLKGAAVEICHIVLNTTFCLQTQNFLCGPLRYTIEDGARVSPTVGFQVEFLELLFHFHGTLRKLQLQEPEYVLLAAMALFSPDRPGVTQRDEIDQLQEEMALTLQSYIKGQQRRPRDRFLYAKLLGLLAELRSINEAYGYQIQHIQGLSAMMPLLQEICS
How it was run: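 HepG2 cells stably carrying hCAR and CYP2B6-2.2kb luciferase reporter, 2500 cells/well, compound with 50 nM CITCO agonist for 24hr at 37C. ONE-Glo luminescence measured CAR activity; CellTiter-Fluor read viability.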

[17] = 10-beta competent E. coli microbial cell viability qHTS against the NCATS CANVASS Library (AID 1347376); note: series mostly up to about 46 µM; 0% is about no effect
How it was run: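 Cytotoxicity toward competent E. coli is scored from cellular ATP content via BacTiter-Glo luminescence following overnight compound exposure at 37C, 5% CO2.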

[18] = Inflammasome Signaling qHTS Counterscreen: IL-1-beta AlphaLISA counterscreen against the NCATS CANVASS Library (AID 1347381);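 note: cell-free check with purified IL-1β in medium and no THP-1 cells; series mostly up to about 57 µM; 0% is about no effect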
How it was run: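 To flag interference with the AlphaLISA read-out, a known amount of purified IL-1-beta (4 pg) replaced cell supernatant. Detection used anti-IL-1-beta acceptor beads, biotinylated antibody and streptavidin donor beads at room temperature.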

[19] = qHTS for activators of Nrf2/ARE signaling pathway screened against the NCATS CANVASS Library (AID 1347391); note: nearly all actives have a fitted effect of over 60% in size; note: potency is the fitted concentration of half-maximal effect
How it was run: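 Cells carrying an ARE-driven beta-lactamase reporter (HepG2 background) are dosed for 16 h, then stained with CCF4. Cell viability in the same wells is measured by CellTiter-Glo luminescence.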

[20] = HPAF-II Cancer Cell Toxicity qHTS against the NCATS CANVASS Library (AID 1347346); note: nearly all actives have a fitted effect of over 55% in size; note: potency is the fitted concentration of half-maximal effect
How it was run: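 Cytotoxicity in HPAF-II pancreatic cancer cells: 72 h treatment across 11 concentrations, ATP-based CellTiter-Glo luminescence endpoint.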

CCC(=O)N[C@@H](C[C@H](C)C(Cl)(Cl)Cl)C(=O)N1C(=O)C=C(OC)[C@@H]1CC(C)C
active: Potency [6] 26.4 µM
inactive: Potency [1] | Potency [2] | Potency [3] | Potency [4] | Potency [5] | outcome [7] | Potency [8] | Potency [9] | outcome [10] | Potency [11] | outcome [12] | Potency [13]

CO[C@H]1[C@@H](OC(=O)/C(C)=C\[C@@H]2O[C@@H]2[C@H]2O[C@H]2C)[C@H](O)[C@H](OCC23C[C@@H]4[C@H](C)CC[C@H]4C4(C=O)CC2C=C(C(C)C)C34C(=O)O)O[C@@H]1C (stereo partly specified)
active: Potency [19] 16.6 µM
inactive: Potency [1] | Potency [2] | Potency [3] | Potency [4] | Potency [14] | Potency [5] | Potency [15] | Potency [16] | Potency [9] | outcome [17] | outcome [10] | outcome [18] | outcome [12]

C=C1CC[C@@H](Br)C(C)(C)[C@]12CC=C(C)C(=O)C2
active: Potency [19] 16.6 µM
inactive: Potency [1] | Potency [2] | Potency [3] | Potency [4] | Potency [5] | Potency [6] | outcome [7] | Potency [8] | Potency [15] | Potency [16] | Potency [9] | Potency [11] | outcome [18] | outcome [12]

CC(C)=CCC[C@]12c3cc4c(cc3CC[C@@]1(C)[C@H](C)CC[C@@H]2O)[nH]c1ccccc14
inactive: Potency [1] | Potency [5] | outcome [7] | Potency [8] | Potency [16] | outcome [17] | outcome [10] | outcome [18] | outcome [12] | Potency [19]

CN1CC[C@]2(c3cccc4c3N[C@H]3N(C)CC[C@@]43[C@]34CCN(C)[C@H]3Nc3ccccc34)c3ccccc3N[C@H]12
inactive: outcome [7] | Potency [8] | outcome [17] | outcome [10] | outcome [12]
active: Potency [1] 18.8 µM | Potency [2] 18.8 µM | Potency [3] 16.7 µM | Potency [4] 21.1 µM | Potency [5] 14.9 µM | Potency [15] 18.7 µM | Potency [11] 37.5 nM

C[C@H]1C=C[C@H]2CCCC[C@@H]2[C@H]1C(=O)[C@H]1CC2=C(C(=O)O)CCN2C1=O
inactive: Potency [1] | Potency [2] | Potency [4] | Potency [5] | outcome [7] | Potency [8] | Potency [15] | Potency [9] | outcome [17] | outcome [10] | Potency [11] | outcome [18] | outcome [12]
active: Potency [14] 16.8 µM | Potency [19] 16.6 µM | Potency [13] 19.3 µM

O=C1CC2OCC=C3CN4C5CC3C2[C@@H]2N1c1ccccc1[C@]52C[C@@H]4C1=C[C@H]2C3CC4N(CC[C@@]45c4ccccc4N(C1=O)[C@@H]25)C/C3=C/CO (stereo partly specified)
active: Potency [20] 21.1 µM | Potency [4] 16.8 µM | Potency [6] 7.43 µM | Potency [15] 18.7 µM | Potency [11] 2360 nM | Potency [19] 1.66 µM
inactive: Potency [1] | Potency [16] | outcome [17] | outcome [10]

C[n+]1cc2cc(C(N)=O)[nH]c3c(=N)c(Cl)c(N)c1c23
inactive: Potency [1] | Potency [2] | Potency [3] | Potency [14] | Potency [5] | outcome [7] | Potency [8] | Potency [15] | Potency [16] | outcome [17] | outcome [10] | Potency [11] | Potency [19] | Potency [13]

C/C=C(/C)c1c(Cl)c(O)c(C)c2c1Oc1c(Cl)c(O)c(Cl)c(C)c1C(=O)O2
inactive: Potency [1] | Potency [3] | Potency [4] | Potency [5] | outcome [7] | Potency [8] | Potency [16] | Potency [11] | outcome [18] | outcome [12] | Potency [19] | Potency [13]
active: Potency [14] 18.8 µM | Potency [9] 10.6 µM

CC(C)=CC[C@H]1C[C@@]2(CC=C(C)C)C(=O)[C@](CC=C(C)C)(C(=O)C(C(=O)c3ccccc3)=C2O)C1(C)C
active: Potency [20] 6.68 µM | Potency [2] 8.38 µM | Potency [3] 14.9 µM | Potency [4] 13.3 µM | Potency [14] 4.21 µM | Potency [6] 14.8 µM | Potency [15] 20.9 µM | Potency [9] 5.94 µM | Potency [13] 30.5 µM
inactive: Potency [8] | Potency [16] | outcome [17] | outcome [10] | outcome [18] | Potency [19]

C=C(C)CC[C@H](Cc1c(O)cc(O)c2c1O[C@H](c1ccc(O)cc1)CC2=O)C(=C)C
active: Potency [14] 23.7 µM | Potency [6] 23.5 µM
inactive: Potency [1] | Potency [20] | Potency [4] | Potency [5] | Potency [16] | Potency [11] | outcome [18] | outcome [12]

Cc1occ2c1C(=O)c1c(cc(O)c(O)c1O)C2=O
inactive: Potency [1] | Potency [8] | outcome [10]
active: Potency [14] 5.95 µM

COc1cc(C2OCC3C(c4ccc(O)c(OC)c4)OCC23)ccc1O (stereo unspecified)
active: Potency [19] 0.305 µM
inactive: activity change, negative = cytotoxicity [1] -0.541% [at 7.64 µM] | activity change, negative = cytotoxicity [2] -13.2% [at 7.64 µM] | activity change, negative = cytotoxicity [3] -15.1% [at 7.64 µM] | activity change, negative = cytotoxicity [4] -5.51% [at 7.64 µM] | outcome [14] inactive [at 7.64 µM] | activity change, negative = cytotoxicity [5] -3.45% [at 7.64 µM] | outcome [6] inactive [at 9.19 µM] | activity change, negative = inhibition [8] 1.7% [at 11.5 µM] | outcome [15] inactive [at 9.19 µM] | activity change, negative = inhibition [16] 9.55% [at 9.19 µM] | outcome [10] inactive [at 9.19 µM] | cytotoxicity (LDH release) [12] 0.144 [at 9.19 µM] | activity change, negative = inhibition [13] 43.6% [at 15.3 µM]

C[C@]12CC[C@]3(C1)[C@H](CC2=O)C[C@@H](OC(=O)c1ccccc1)[C@H]1[C@](C)(C(=O)O)CCC[C@@]13C
inactive: Potency [1] | Potency [5] | outcome [7] | outcome [17] | outcome [12] | Potency [13]
active: Potency [14] 1.49 µM | Potency [6] 16.6 µM | Potency [11] 13.3 nM | Potency [19] 3.71 µM
